The supplement of paper PMC6555819

Columns and labels:
Assay in all cases: PBM binding z-score (relative to random genomic background probes); higher = stronger binding; sequences stand for … in GC…GCGATTGACAGCGTAGAATGAAGG
[1] = system: FXR:RXRa (NR concentration 270 nM, RXRa partner concentration 90 nM)
How it was run: (§1)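 Ligand-free nuclear receptor dimers were applied to custom Agilent 4×180K protein-binding microarrays whose double-stranded probes carried direct-repeat seeds, single-nucleotide variants, half-site ablations and random human genomic background sequences in 34-nt variable regions. Incubation lasted 1 h. Binding z-scores were computed against the random background probes from regression-normalized fluorescence.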

[2] = system: LXRa:RXRa (NR concentration 270 nM, RXRa partner concentration 90 nM)
How it was run: as §1

[3] = system: LXRa homodimer (NR concentration 270 nM)
How it was run: as §1

[4] = system: LXRb:RXRa (NR concentration 270 nM, RXRa partner concentration 90 nM)
How it was run: as §1

[5] = system: LXRb homodimer (NR concentration 270 nM)
How it was run: as §1

[6] = system: PPARa:RXRa (NR concentration 270 nM, RXRa partner concentration 90 nM)
How it was run: as §1

[7] = system: PPARg:RXRa (NR concentration 180 nM, RXRa partner concentration 90 nM)
How it was run: as §1

[8] = system: PPARg:RXRa 270nM:90nM, anti-RXR (NR concentration 270 nM, RXRa partner concentration 90 nM)
How it was run: as §1

[9] = system: PPARg:RXRa 30nM:10nM, anti-RXR (NR concentration 30 nM, RXRa partner concentration 10 nM)
How it was run: as §1

[10] = system: PPARg:RXRa 90nM:30nM, anti-RXR (NR concentration 90 nM, RXRa partner concentration 30 nM)
How it was run: as §1

[11] = system: PPARg:RXRa DBDmut IVT, anti-RXR (DBD mutation: RXRa K156A/R161A, NR concentration 270 nM, RXRa partner concentration 90 nM)
How it was run: as §1

[12] = system: PPARg:RXRa IVT, anti-PPARg (NR concentration 270 nM, RXRa partner concentration 90 nM)
How it was run: as §1

[13] = system: PPARg DBDmut:RXRa IVT, anti-PPARg (DBD mutation: PPARg1 K132A/R137A, NR concentration 270 nM, RXRa partner concentration 90 nM)
How it was run: as §1

[14] = system: PPARg DBDmut IVT, anti-PPARg (DBD mutation: PPARg1 K132A/R137A, NR concentration 270 nM)
How it was run: as §1

[15] = system: PPARg homodimer (NR concentration 180 nM)
How it was run: as §1

[16] = system: PXR:RXRa (NR concentration 270 nM, RXRa partner concentration 90 nM)
How it was run: as §1

[17] = system: PXR homodimer (NR concentration 270 nM)
How it was run: as §1

[18] = system: RARa:RXR (NR concentration 270 nM, RXRa partner concentration 90 nM)
How it was run: as §1

[19] = system: RARa homodimer (NR concentration 270 nM)
How it was run: as §1

[20] = system: RARb:RXRa (NR concentration 270 nM, RXRa partner concentration 90 nM)
How it was run: as §1

Sequence	PBM binding z-score [1]	PBM binding z-score [2]	PBM binding z-score [3]	PBM binding z-score [4]	PBM binding z-score [5]	PBM binding z-score [6]	PBM binding z-score [7]	PBM binding z-score [8]	PBM binding z-score [9]	PBM binding z-score [10]	PBM binding z-score [11]	PBM binding z-score [12]	PBM binding z-score [13]	PBM binding z-score [14]	PBM binding z-score [15]	PBM binding z-score [16]	PBM binding z-score [17]	PBM binding z-score [18]	PBM binding z-score [19]	PBM binding z-score [20]
TAGCCTTGGTCATTGGGCCAGTATAGTACGCATC	-0.646	-0.599	-0.698	-0.456	-0.537	-0.217	0.338	0.117	-0.34	-0.429	-0.486	0.545	-0.509	-0.603	-0.625	-0.515	-0.596	-0.324	-0.586	0.69
AGAACGAGGGCAATGAGTTGACAGCACGGGTGGC	0.329	0.24	-0.349	-0.388	-0.581	1.24	1.38	0.8	0.0302	0.423	3.68	2.54	0.168	0.4	-0.106	1.19	2.68	0.713	-0.225	2.12
GCTCGGAGGACAAGGCCAGAGCTTTGTCCGTAGA	-0.721	-1.04	-0.948	-1.4	-1.59	-1.69	-1.44	-1.18	-1.47	-1.57	-1.3	-0.505	-1.72	-1.33	-1.33	-1.03	-0.879	-0.936	-1.54	0.806
CCTCCTGGGCCATCAGGTCATTGATATCAACGTT	1.24	0.991	0.788	1.31	0.0311	1.73	0.38	1.29	-0.255	0.67	0.202	1.81	-1.18	-0.736	0.643	1.34	0.852	2.16	-0.969	1.99
AATCCAGGGTCATCGTAGGCCAGAGTACGCACAG	7.58	6.18	1.65	4.8	0.807	5.75	6.7	6.07	3.18	4.59	2.54	4.33	1.57	0.689	2.41	5.14	0.854	5.49	1.2	4.32
GGCACGAGGGCATTCGAGTTGATAGCATGGCGAT	1.22	1.79	-0.515	0.139	-1.26	0.942	0.663	0.216	-0.477	-0.229	1.63	0.977	-1.13	-1.45	-0.356	3.77	1.72	0.606	-0.627	1.95
CTCGAAAGGTCGGTTGAGGTGAGTGTACGGATAA	2.54	2.08	-0.0781	1.51	-0.0633	2.67	0.33	1.27	0.405	0.48	0.169	1.3	0.72	-0.675	1.07	3.54	0.527	3.02	0.735	3.07
CCTGCTAGGTCATGGTCAGCTATTCTACAGTATG	3.41	2.49	0.199	1.79	-0.409	3.28	2.34	2.63	0.534	1.64	4.23	3.4	-0.449	-0.223	2.13	1.28	-0.498	2.3	-0.317	3.95
TCTGCTAGGTAAGTTGGTCAGCTAACGAGCTGCC	-0.553	-0.651	-0.909	-0.852	-0.795	-0.166	-0.748	0.411	1.22	0.642	0.619	0.862	-0.126	-0.493	-1.41	-0.474	-1.39	-0.538	-1.81	-0.235
AATAGTTGGTCAGCTGAGGTCACACACAATTCGG	3.52	3.25	3.1	3.57	1.05	3.81	2.21	2.14	0.525	1.25	1.3	2.86	1.06	0.792	3.85	5.58	2.36	4.78	2.44	3.7
GCAGGCAGGTGAAACGCAGGTAACTCAGGGTGGC	0.782	0.881	-0.513	-0.67	-0.423	0.341	0.206	-0.46	-0.909	-0.6	1.12	0.912	-1	-1.1	-0.662	-0.0371	-1.2	0.429	-0.796	0.562
TCTTGTAGATGAGCAGGTTAAGAAAGCTGGCCAA	-0.174	-0.248	-0.441	-0.166	-1.02	0.327	-0.56	0.706	1.86	1.32	0.934	-0.183	-0.514	0.12	0.00499	0.02	-0.92	0.211	-0.441	-0.439
CCAATTAGTTGACCATAAGGGCAACCGAAGCTCG	0.987	0.336	0.562	0.314	0.402	0.626	0.453	0.425	-0.327	0.254	0.617	0.411	0.198	0.147	1.75	0.497	0.892	0.865	1.38	1.67
TCATATAGGTAAACAGGTGAAGGTCCGTAAGTTA	0.526	0.84	0.00797	0.841	-0.136	2.21	2.67	3.2	4.31	3.46	4.86	4.7	1.09	0.987	1.53	0.741	0.241	0.898	0.337	0.842
